# Compound activity (PubChem)
# B2AR arrestin = beta2AR (human) beta-arrestin recruitment activity; beta-arrestin recruitment to beta2AR, cell-based reporter; P07550; Potency, µM (highest dose often 46.1 µM), without a hit: at the highest dose activation, hits mostly activators; 330,000 compounds, 0.02% hits;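 note: potency is the fitted concentration of half-maximal effect; 0% = DMSO controls and full agonism = EC100 isoproterenol or metaproterenol; nearly all actives have a fitted effect of over 65% in size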
# mIDH1 inhibitor = human IDH1 R132H inhibition; AID 602179; IDH1-R132H enzyme, NADPH consumption, diaphorase/resazurin fluorescence; O75874; 390,000 compounds, 0.093% hits; Potency, µM (series often up to 76.6 µM), without a hit: at the highest dose activity change, negative = inhibition, most hits filed as inhibitors; note: potency is the fitted concentration of half-maximal effect; % is set by controls: 0 for no effect and ±100 for the full control effect; nearly all actives have a fitted effect of over 65% in size
#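 IDH1-R132H (0.5 ug/mL) preincubated 30 min with compound, then NADPH (0.016 mM) and alpha-KG (2 mM) added; 80 min at RT, pH 7.5. Remaining NADPH coupled via diaphorase/resazurin to fluorescence (540/590 nm); concentration-response curves normalized to no-enzyme control.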
# a7 integrin act = integrin-mediated muscular dystrophy alleviation activation | alpha7betagal myoblasts, beta-gal FDG fluorescence, 48 h | Potency, µM (series often up to 38.3 µM), without a hit: at the top dose activation, hits mostly activators | 350,000 compounds, 0.064% hits;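 note: potency is the fitted concentration of half-maximal effect; 100% = response of the positive control SU9516; nearly all actives have a fitted effect of over 60% in size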
#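 Alpha7betagal+/- myoblasts (passage 13) were plated 16-24 hr, then exposed to compounds (1:260 dilution of DMSO stock) for 48 hours at 37C. After MPER lysis, β-galactosidase reporter activity was read as FDG fluorescence (ex 480/em 540) after 30 minutes.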
# DRD3 agonist = agonists of human D3 dopamine receptor; AID 652048; D3R DiscoveRx beta-arrestin cells, luminescence, 90 min; 410,000 compounds, 0.58% hits; max activation, %; P35462; in the data active = max activation above about 30%; note: 0% is about no effect
# Target sequence (P35462 whole entry, looked up): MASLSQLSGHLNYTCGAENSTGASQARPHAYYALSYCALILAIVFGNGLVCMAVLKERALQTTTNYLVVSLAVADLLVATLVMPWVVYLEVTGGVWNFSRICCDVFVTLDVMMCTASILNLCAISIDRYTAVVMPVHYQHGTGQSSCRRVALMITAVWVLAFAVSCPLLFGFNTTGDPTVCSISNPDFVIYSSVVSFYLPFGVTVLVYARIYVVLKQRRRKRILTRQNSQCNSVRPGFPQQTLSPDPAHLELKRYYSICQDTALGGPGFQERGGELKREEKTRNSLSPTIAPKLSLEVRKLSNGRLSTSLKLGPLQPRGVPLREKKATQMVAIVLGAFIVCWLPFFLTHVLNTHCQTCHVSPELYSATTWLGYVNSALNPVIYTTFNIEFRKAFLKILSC
#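 Agonist-mode cell screen: cells plated at 1500/well and incubated overnight at 37 °C, then exposed to library compounds for 90 min at 37 °C. Detection reagent was added for 30–60 min at room temperature, and luminescence was read.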
# DRD3 antagonist = D3 dopamine receptor (human) antagonism; P35462; D3R cells, DiscoveRx beta-arrestin luminescence, antagonist mode; active compounds read low; max response, negative = inhibition, %; 360,000 compounds, 2.5% hits; AID 652054; in the data active = max response below about -50%; note: % is set by controls: 0 for no effect and ±100 for the full control effect
#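 Cells plated overnight at 1500 cells/well, then exposed to library compounds with dopamine controls for 90 minutes at 37 degrees C. DiscoveRx reagent added for 30–60 minutes at room temperature; luminescence read, quantitative HTS format.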
# Numbers without * were called inactive; ? = inconclusive; nt = no result given; [ ] = another dose, or the depositor's remark. This is a sample that favours compounds with a hit; in the whole collection about 2.9% have one here. Unless noted, calls come from the whole dose curve; as a rule, active = well fitted curve in the direction sought with a large enough effect; inconclusive = small, poorly fitted or top-dose-only effect, or another doubt; inactive = no such curve, though single readings can be large; an effect the other way counts as inactive or inconclusive.
SMILES,B2AR arrestin,mIDH1 inhibitor,a7 integrin act,DRD3 agonist,DRD3 antagonist
O=[N+]([O-])c1ccc2nc(Cl)nc(-c3ccccc3)c2c1,-0.7%,0.6%,1.7%,-1.2,-56.0*
Cc1cc(C)nc(N2CCC(C(=O)N3CCN(c4cc(Cl)ccc4C)CC3)CC2)n1,-1.0%,3.0%,-8.0%[7.66 µM],64.5*,115.4
CN1C(=CC=C2C=C(I)C(=O)C(I)=C2)C(C)(C)c2ccccc21,-0.6%,46.5µM*,-59.6%,-1.5,-4.5
O=C(c1n[nH]c(=O)c2ccccc12)N1CCN(Cc2ccc3c(c2)OCO3)CC1,0.0%,6.3%,-16.7%,-2.9,-3.9
Clc1cccc(OCCCCCN2CCOCC2)c1,-0.4%,-2.3%,-17.0%,-18.0,?
O=C1c2ccccc2C(=O)N1CCC#Cc1ccc2cc(CCCO)oc(=O)c2c1,-0.4%,2.8%,6.3%,33.1*,82.9
COc1cc(OC)nc(C(NC(=O)C2CCN(Cc3ccc(N(C)C)cc3)CC2)c2ccc(F)cc2)n1 (configuration not stated),nt,nt,nt,-14.7,?
Cc1ccc(C)c(NC(=O)CCN2CCN(c3ccccc3F)CC2)c1,-1.0%,6.7%,-14.4%,14.9,-64.1*
CCCc1nc2ccccc2c(C(=O)OCC(=O)N2CCc3ccccc32)c1CC,0.0%,3.5%,-8.6%,70.0*,82.9
Cc1cc(C(=O)N/N=C/c2ccc(-c3cccc(Cl)c3)o2)n[nH]1,-0.4%,6.0%,?,-1.1,-61.3*
Cc1ccc(NC(=O)c2ccc(NCCCN3CCOCC3)c([N+](=O)[O-])c2)cc1Cl,-0.4%,-0.3%,-35.9%,-14.5,-50.7*
COc1ccc(OCC(O)Cn2c(N)nc3c2c(=O)[nH]c(=O)n3C)cc1 (configuration not stated),-0.3%,10.0%,25.0%,2.5,8.8
Cc1ccc([C@H]2C[C@H](n3cc(C4CC4)nn3)[C@@H](O)CN2CC2CCCCC2)cc1,nt,2.8%,-51.2%,1.1,31.6
Cc1nn(CC(=O)NCc2ccc(F)cc2)c2ccccc12,nt,27.8%,nt,-10.0,nt
Brc1ccc(CN2CCN(c3ccccc3)CC2)o1,0.4%,3.2%,15.5%,4.0,-19.9
O=c1[nH]c(/C=C/c2ccccc2Cl)c([N+](=O)[O-])c(=O)[nH]1,0.6%,-20.7%,-35.9%,-2.1,10.4
Cc1cc(C)nc(NS(=O)(=O)c2ccc(NC(=O)c3cccc(N4C(=O)CCC4=O)c3)cc2)n1,0.4%,3.7%,12.5%,-7.9,-59.4*
Cc1c(Cl)cccc1NC(=S)NC1CCN(Cc2ccccc2)CC1,-0.7%,4.0%,-35.7%,-12.7,-72.4*
Oc1ccc(Br)cc1CNc1cccc2cccnc12,-0.9%,19.3%,-8.9%,-9.6,?
CC(C)(C)NC(=O)c1cccc2c1OC(C)(C)C2,-1.5%,6.2%,-0.2%,49.2*,8.9
CN(C)c1ccc(CNC(=O)C2(C)Cc3c(-c4cccc(C(F)(F)F)c4)ccnc3O2)cc1 (configuration not stated),nt,nt,nt,-11.7,-84.1*
COC(=O)c1sc2ccccc2c1NC(=O)c1ccc(S(=O)(=O)N2CCCCC2)cc1,0.2%,3.1%,-6.7%,37.8*,6.6
COc1cc(/C=N/NC(=O)c2ccccn2)ccc1OC(=O)c1ccccc1Br,1.1%,9.3%,-49.3%,11.7,45.3
CN(C)CCNc1ccc(CO)c2oc3ccc(O)cc3c(=O)c12,nt,6.6%,-52.0%,-10.2,0.0
COc1ccc(-c2cc(C(F)(F)F)n3nc(C(=O)N4CCN(C(=O)c5ccco5)CC4)cc3n2)cc1,-0.4%,-3.2%,-13.4%,11.1,91.5
O=C(N/N=C/c1ccccn1)c1cc(-c2ccc(Cl)cc2)nc2ccccc12,2.4%,2.8%,-23.1%,-26.4,-66.7*
CN(Cc1ccccc1)C(=O)c1nc2ccccn2c1CNCCCOc1cccnc1,-0.2%,-5.2%,-33.6%,-16.5,-55.9*
O=C(Nc1cc(C(=O)N2CCCC2)ccc1N1CCCC1)c1ccccc1F,-0.1%,8.4%,-31.3%[7.66 µM],61.3*,55.9
